Out of some 330,000 compounds screened, about 1,900 (0.58%) were called active. Inconclusive results (about 4%) are left out. These entries were drawn from the full list. Potency and affinity values are given separately. Values without a mark were called inactive. No stated cut-off is given here; in the data, inconclusive means inhibition above about 70% without an active follow-up result; inactive means below that.
Assay: M. tuberculosis growth inhibition, HTS (AID 449762);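 further: bacterial growth assessed after seven days of incubation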
Conditions: M. tuberculosis H37Rv growth inhibition, 7H9 media; at 25 µM; hits give high values

Row | SMILES | inhibition [%]
1 | CC(=O)c1ccc(OCC(=O)N2CCCC2c2ccc3c(c2)OCCCO3)cc1 (stereo not given) | -12.4
2 | NC(=O)CN1CCCC1c1ccc2c(c1)OCCO2 (stereo not given) | -1.31
3 | CCc1nnc(NC(=O)CN2CCN(Cc3cccc(F)c3)CC2)s1 | 13.7
4 | COc1ccc(NS(=O)(=O)c2cccc(C(=O)NCc3ccccn3)c2)cc1 | -5.64
5 | O=C(CCn1cnnn1)Nc1ccc(Cl)cc1Cl | -5.53
6 | O=C(CN1CCCC1)Nc1ccc([N+](=O)[O-])cc1 | 4.32
7 | O=C(CN1CCCCC1)Nc1nnc(-c2ccccc2)s1 | 5.25
8 | O=C(OCC(=O)N1CCCC1)c1ccc(Cl)c([N+](=O)[O-])c1 | -6.77
9 | COc1ccccc1N1CCN(c2ccc(Cl)nn2)CC1 | 0.36
10 | COc1ccccc1N1CCN(c2ccc3ccccc3n2)CC1 | 1.84
11 | CCCNC(=O)NC(=O)COC(=O)c1cccc(NS(=O)(=O)c2ccc(F)c(F)c2)c1 | 5.38
12 | CC1(C2CC2)NC(=O)N(CC(=O)N2CCN(c3ccccc3)CC2)C1=O (stereo not given) | -0.6
13 | Nc1nc(-c2ccco2)nn1C(=O)CCc1ccccc1 | 6.17
14 | CC(=O)c1ccc(NC(=O)C2=CC(c3cccs3)=NS(=O)(=O)N2C)cc1 | 2.16
15 | O=c1[nH]c(Nc2ccccc2)cc2ccccc12 | 0.07
16 | O=c1[nH]c(Nc2ccc(F)cc2)cc2ccccc12 | -14.1
17 | NS(=O)(=O)c1ccc(NC2=CC(=O)C(=O)c3ccccc32)cc1 | 11.2
18 | CC(=O)Nc1ccc(NC2=CC(=O)c3ccccc3C2=O)cc1 | 3.89
19 | COC(=O)CN(c1ccc(C)cc1)S(=O)(=O)c1c(C)[nH]c(=O)[nH]c1=O | -6.71
20 | C=CCSc1nnc(NC(=O)c2ccc(N3CCCC3=O)cc2)s1 | -1.46
21 | C=CC[C@H](CC(=O)NCCO)C(=O)NC[C@@H](OC(=O)[C@@H](CC=C)CC(=O)OC(C)(C)C)c1ccccc1 | -4.9
22 | Cc1cc(N2CCN(c3ccc([N+](=O)[O-])c4cccnc34)CC2)c2ccccc2n1 | -7.93
23 | Cc1ccc(S(=O)(=O)N2CCN(c3ccc(C(F)(F)F)cc3[N+](=O)[O-])CC2)cc1 | 16

Row | SMILES | inhibition [%]
24 | CCC1(CC)C(=O)N(Cc2ccccc2)C(=O)N(Cc2ccccc2)C1=O | -1.75
25 | CCN(c1ccccc1)S(=O)(=O)c1ccc(OC)c(NC(=O)Cc2ccccc2OC)c1 | -3.76
26 | CCN(CCNC(=O)C1CC(=O)N(CCc2ccccc2)C1)c1ccccc1 (stereo not given) | -5.61
27 | COc1cccc(/C=N/NC(=S)NC2CC3CC2C2C=CCC32)c1O (stereo not given) | -6.6
28 | CCOc1ccc(/C=N/NC(=S)NC2CC3CC2C2C=CCC32)cc1 (stereo not given) | 7.16
29 | CC1CCCCC12NC(=O)N(CC(=O)NNC(=O)c1ccc(Br)cc1)C2=O (stereo not given) | 1.45
30 | CCSc1nnc(NC(=O)CSC2=NN3CCCC(=O)N=C3S2)s1 | 2.54
31 | CN(c1cccc(NC(=O)Cc2ccccc2)c1)S(C)(=O)=O | 5.18
32 | O=C(NC(C(=O)N/N=C/c1ccccc1)c1n[nH]c(=O)c2ccccc12)c1ccccc1 (stereo not given) | 2.9
33 | O=C(NC(C(=O)N/N=C/c1ccncc1)c1n[nH]c(=O)c2ccccc12)c1ccccc1 (stereo not given) | 2.1
34 | COc1ccc(CC(=O)Nc2ccccc2N2CCCC2)cc1 | 0.8
35 | Cc1ccc(C2CC(=O)C=C(O)C2)cc1 (stereo not given) | 9.89
36 | COc1ccc(CNC(=O)NCCc2c[nH]c3ccccc23)cc1 | 9.15
37 | CSc1ccccc1NC(=O)COc1nsnc1N1CCOCC1 | 2.19
38 | Cc1cccc(NC(=O)CSc2nc(N)c(NC(=O)c3ccccc3F)c(=O)[nH]2)c1 | -17.1
39 | COC(=O)c1ccc2[nH]c(C(C)(C)O)c(C)c2c1 | -3.19
40 | COc1ccc(C2=NN3C(C2)c2ccccc2OC3c2cccs2)cc1 (stereo not given) | -3.24
41 | c1ccc(C2Oc3ccccc3C3CC(c4cccs4)=NN32)cc1 (stereo not given) | -7.12
42 | COC(=O)COc1cc(=O)oc2ccc(NS(=O)(=O)c3ccccc3)cc12 | 11.6
43 | Cn1cc(C(=O)c2cccc(Cl)c2Cl)cc1C#N | -7.62
44 | COc1ccc(C)cc1NS(=O)(=O)c1ccc(NC(=O)CN(c2cc([N+](=O)[O-])ccc2C)S(C)(=O)=O)cc1 | 0.68
45 | Cc1ccc([N+](=O)[O-])cc1N(CC(=O)NC1CCCC1)S(C)(=O)=O | -1.93
46 | CCN1CCN(C(c2cc(OC)c(OC)c(OC)c2)c2nnnn2C(C)C)CC1 (stereo not given) | -6.3

Row | SMILES | inhibition [%]
47 | CCN1C(=NCCc2ccc([N+](=O)[O-])cc2)N[C@@H](c2ccccc2)[C@H](C(=O)OC)[C@H]1C | -8.81
48 | CCN1C(=NCCc2cccnc2)N[C@@H](c2ccccc2)[C@H](C(=O)OC)[C@H]1C | -0.82
49 | COc1ccc(Nc2oc(-c3ccccc3)nc2C#N)cc1 | -0.48
50 | FC(F)(F)c1ccc(-n2cnc3ccccc32)nc1 | -0.78
51 | COC(=O)c1ccc(N2CCN(c3ccccc3)CC2)nc1 | -3.88
52 | Cc1c(Nc2nc(-c3ccccc3)cs2)c(=O)n(-c2ccccc2)n1C | 0.86
53 | CCOC(=O)c1c(NC(=O)c2cc3n(n2)C(C(F)(F)F)CC(c2ccccc2)N3)sc(C)c1C (stereo not given) | -4.24
54 | CC(C)(C)C(=O)N1CCN(CCN2C(=O)c3cccc4cccc(c34)C2=O)CC1 | -4.28
55 | O=C(C(c1ccccc1)c1ccccc1)N1CCN(CCN2C(=O)c3cccc4cccc(c34)C2=O)CC1 | -9.17
56 | O=C(OCC#CCSc1nnc(-c2cccc3ccccc23)o1)c1cc2ccccc2o1 | 36.1
57 | O=C(OCC#CCSc1nnc(-c2cccc3ccccc23)o1)c1ccc2ccccc2c1 | 8.92
58 | CN1CCN(S(=O)(=O)c2ccc(SCCOc3ccc(Cl)cc3)nc2)CC1 | -1.28
59 | CN1CCN(S(=O)(=O)c2ccc(SCCOc3ccccc3)nc2)CC1 | -0.98
60 | Cc1c(S(=O)(=O)N2CCCCC2)c(=O)n(C)c(=O)n1C | -9.81
61 | CN1C(=O)N(C)C2(c3ccccc3)N(C(C)(C)C)C(=O)NC12c1ccccc1 (stereo not given) | -0.92
62 | Cc1ccc2cc(C)c(N3CCC(C)CC3)nc2c1 | -2.14
63 | Cc1ccc2cc(C)c(N3CCN(c4ccc(F)cc4)CC3)nc2c1 | 0.67
64 | CN(Cc1ccc(Cl)s1)C(=O)CNC(=O)CNC(=O)c1ccc(Cl)cc1Cl | 0.015
65 | CN(Cc1ccc(Cl)s1)C(=O)CSc1nnc(C2CC2)n1C1CC1 | 2.1
66 | O=C(COc1ccc(Cl)cc1Cl)Nc1ccc(-c2ccc(N3CCOCC3)nn2)cc1 | 27.4
67 | Cc1ccc2c(c1)C1C[N+](C)(CC(=O)c3ccccc3)CCC1N2C(=O)c1ccccc1Cl (stereo not given) | -0.23
68 | Cc1ccc2c(c1)C1C[N+](C)(CC(=O)Nc3ccccc3Cl)CCC1N2C(=O)c1ccccc1Cl (stereo not given) | 21.9
69 | CC(C)[C@H](NC(=O)c1ccccc1F)C(=O)Nc1nc2c(s1)CCCC2 | -0.81

Row | SMILES | inhibition [%]
70 | COc1cccc(-c2nc(CS(=O)(=O)CC(=O)Nc3ccccc3Br)c(C)o2)c1 | -5.15
71 | Cc1cc(N2CCCCC2)n2ncc(-c3ccc(Cl)cc3)c2n1 | 94.8
72 | Cc1cc(C)n2cc(-c3ccc(Cl)cc3)c(C(=O)O)c2n1 | 5.32
73 | Cc1nn(C)c(C)c1C1C(C#N)=C(N)Oc2n[nH]c(C)c21 (stereo not given) | 4.26
74 | CC(C)c1ccc(CNc2c([N+](=O)[O-])c(=O)oc3ccccc23)cc1 | 4.35
75 | Cc1cccc(NN=C2c3ccccc3-c3ccccc32)c1 | 3.47
76 | O=C(O)c1cc(NN=C2c3ccccc3-c3ccccc32)ccc1Cl | 14
77 | COc1ccc(-n2c(COc3ccc4c(c3)OCO4)nnc2SCC(=O)O)cc1 | 14.8
78 | Cc1cc2occ(CC(=O)NC3(C)CCS(=O)(=O)C3)c2cc1C (stereo not given) | -9.66
79 | CN(C)c1ccc(CNc2ccc3c(c2)ncn3C(C)(C)C)cc1 | 8.27
80 | CCOc1ccc(CNc2ccc3c(c2)ncn3C(C)(C)C)cc1 | -2.96
81 | CC(C)(C)n1nnnc1C(c1cccc(C(F)(F)F)c1)N1CCC(O)CC1 (stereo not given) | 2.3
82 | Cc1ccc(-c2noc(C3CCCN(C(=O)c4ccccc4)C3)n2)o1 (stereo not given) | 2.39
83 | Cc1ccc(-c2noc(C3CCCN(C(=O)c4ccc(Cl)cc4)C3)n2)o1 (stereo not given) | 0.38
84 | COc1cccc(C(=O)NNC2=C(C(=O)C(F)(F)F)CCC2)c1 | 0.71
85 | O=C(Nc1cccc(S(=O)(=O)NC2=NCCCCC2)c1)c1cc(-c2ccccc2)nc2ccccc12 | 4.99
86 | CCn1c(SCC(=O)N2CCCCC2C)nnc1-c1ccco1 (stereo not given) | -6.38
87 | O=C(N/N=C/c1cc2ccccc2nc1Cl)[C@H]1C[C@@H]1c1ccccc1 | 22.8
88 | Cc1cccc2cc(/C=N/NC(=O)[C@H]3C[C@@H]3c3ccccc3)c(Cl)nc12 | 1.65
89 | N#Cc1ccc(OCC(=O)Nc2cccc(S(=O)(=O)NC3=NCCCCC3)c2)cc1 | -7.44
90 | Oc1ccc(Nc2nc(-c3ccccc3)nc3ccccc23)cc1 | 10.3
